Assay outcomes from PubChem.
Hits are enriched below; roughly 12% of the tested compounds scored in any of these assays.
SARS PLpro yeast = inhibitors of SARS-CoV papain-like protease in yeast. Potency, µM (highest dose often 32.9 µM), usual class: activators. S. cerevisiae expressing SARS-CoV PLpro, growth rescue. AID 485353. 330,000 compounds, 0.19% hits; calls by dose curve; further: nearly all actives have a fitted effect of over 55% in size
Pf growth 96h = P. falciparum growth inhibition at 96 hours; Potency, µM (series often up to 28.7 µM), hits mostly inhibitors; P. falciparum luciferase reporter growth, 96 h; 320,000 compounds, 6.9% hits
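Compounds incubated with erythrocytes infected by luciferase-expressing P. falciparum (2% hematocrit, 0.05% parasitemia final) for 96 hours, 37 C in 5% CO2. Growth inhibition scored as decreased luciferase luminescence.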
Pf growth 48h = P. falciparum growth inhibition at 48 hours (one generation); Potency, µM (series often up to 28.7 µM), usual class: inhibitors; P. falciparum luciferase growth in erythrocytes, 48 h; 310,000 compounds, 5.9% hits
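Read-out is firefly luciferase luminescence from an integrated reporter in P. falciparum, so falling signal marks reduced parasite growth. Infected erythrocytes were at 2% hematocrit and 0.1% parasitemia (final) in Albumax-supplemented RPMI 1640.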
AmpC no deterg = inhibitors of E. coli AmpC beta-lactamase without detergent | P00811 | AmpC nitrocefin hydrolysis, absorbance 480 nm, 0.0001% Triton | Potency, µM (series often up to 57.1 µM), hits mostly inhibitors | 330,000 compounds, 0.52% hits | AID 485341; further: nearly all actives have a fitted effect of over 20% in size
Target sequence (P00811 whole entry, looked up): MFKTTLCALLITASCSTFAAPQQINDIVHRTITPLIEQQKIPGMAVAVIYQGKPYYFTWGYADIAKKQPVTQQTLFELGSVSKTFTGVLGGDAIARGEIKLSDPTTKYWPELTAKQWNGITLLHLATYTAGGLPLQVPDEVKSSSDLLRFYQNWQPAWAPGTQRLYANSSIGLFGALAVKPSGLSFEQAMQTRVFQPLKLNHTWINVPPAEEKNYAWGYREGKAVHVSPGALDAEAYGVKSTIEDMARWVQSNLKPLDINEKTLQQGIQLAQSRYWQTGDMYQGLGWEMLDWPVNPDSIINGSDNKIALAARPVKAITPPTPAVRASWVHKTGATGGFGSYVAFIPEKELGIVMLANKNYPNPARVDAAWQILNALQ
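AmpC (5.3 nM in the dispensed reagent) in 20 mM phosphate pH 7.0 with 0.01% (detergent screen) or 0.0001% Triton X-100 was preincubated with compounds for 15 min at room temperature. Nitrocefin was then added from an 800 uM solution, and hydrolysis was followed at 480 nm.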
Sm TGR inh = S. mansoni TGR enzyme inhibition; Q962Y6; purified TGR, DTNB reduction, TNB absorbance 405 nm; Potency, µM (series often up to 114 µM), most hits filed as inhibitors; 360,000 compounds, 3% hits; further: nearly all actives have a fitted effect of over 60% in size
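Kinetic colorimetric format: TGR-catalysed, NADPH-driven DTNB reduction monitored via TNB absorbance. Enzyme dispensed at 20 nM; compound exposure 15 min at room temperature before reaction start.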
AmpC inh detg = blocks E. coli AmpC beta-lactamase in detergent assay; AmpC hydrolysis of nitrocefin, absorbance 480 nm, 0.01% Triton; Potency, µM (top dose mostly 114 µM), most hits filed as inhibitors; 370,000 compounds, 0.041% hits; further: nearly all actives have a fitted effect of over 25% in size
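20 mM phosphate pH 7.0 + 0.01% (detergent screen) or 0.0001% Triton X-100; 5.3 nM AmpC reagent; cpd preinc 15 min RT; nitrocefin (800 uM stock) to start; A480 q20 s × 4 min; Activity was normalised to no-enzyme and no-compound control wells.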
Large screens that a line does not name were inactive. Unless noted, the call rests on the fitted dose curve; in most records, active means well fitted curve in the direction sought with a large enough effect; inconclusive means small, poorly fitted or top-dose-only effect, or another doubt; inactive means no such curve, though single readings can be large; an effect the other way counts as inactive or inconclusive.

O=C(Nc1cnn(Cc2ccc(F)cc2)c1)c1cc2nc(-c3ccco3)cc(C(F)(F)F)n2n1	Pf growth 96h 10.4µM, AmpC inh detg inconclusive
CCC1=C(OC(=O)N(CC)CC)N2C(=O)OC(=NCCOC)[C@]2(Cc2ccccc2)[C@H]2C1=CC[C@H]1C(=O)N(CC)C(=O)[C@H]12	Pf growth 96h inconclusive, Pf growth 48h 13µM
CN1CCC(=O)N([C@H](CSc2ccccc2)c2ccccc2)CC1	Sm TGR inh inconclusive
CC1(C)Cc2c(sc(NC(=O)/C=C/C(=O)O)c2C#N)CO1	Pf growth 96h 2.94µM, Pf growth 48h 4.15µM, Sm TGR inh inconclusive
CSC1=NCCN1C(=O)c1c(-c2c(F)cccc2Cl)noc1C	none
COc1ccc(C2/C=C\CN(CC(C)(C)C)CC(=O)N2Cc2ccc(F)cc2)cc1 (configuration not stated)	Pf growth 96h inconclusive, Pf growth 48h inconclusive, Sm TGR inh 32µM
CCCCCCCCCn1c2c(c(=N)c3c1CCC3)CCCC2	Pf growth 48h inconclusive
CC(=O)Nc1sc2c(c1C#N)CCN(Cc1ccccc1)C2	AmpC inh detg inconclusive
Cc1cccc(NC(=O)c2cccc(NC(=O)c3ccccc3)c2)n1	Pf growth 96h 13µM
O=C(NC(=S)Nc1ccccc1N1CCCC1)c1ccc([N+](=O)[O-])cc1	SARS PLpro yeast inconclusive, Pf growth 96h inconclusive
Oc1ccc(Cl)cc1C1=NNC(c2cccs2)C1 (configuration not stated)	Pf growth 96h 11.7µM, Pf growth 48h 3.29µM, Sm TGR inh 17.8µM
CCCCN(CC)C(=O)c1cc2cc3ccc(OC)cc3nc2o1	Pf growth 96h 5.2µM, Pf growth 48h 12µM, AmpC inh detg inconclusive
O=C(c1ccc2c(=O)n3c(nc2c1)CCCCC3)N1CCCCC1	AmpC inh detg inconclusive
COc1ccc(C2CC(C(F)(F)F)n3nc(C(=O)O)c(Br)c3N2)cc1 (configuration not stated)	none (no result: Pf growth 48h)
CCc1nc(SCC(=O)Nc2cc(C)ccc2OC)c2c(C)c(C)sc2n1	none
CC(C)C[C@@H](CSc1ccc(Br)cc1)N1CCN(CC(C)C)CCC1=O	Pf growth 96h inconclusive, Pf growth 48h inconclusive, Sm TGR inh inconclusive
Cc1ccc(C)n1CCN1CCN(S(=O)(=O)c2ccc(F)cc2F)CC1	Pf growth 96h 13µM, Pf growth 48h inconclusive, Sm TGR inh inconclusive
Cc1cccc(/C=N/NC(=O)c2c(-c3ccccc3)noc2C)c1O	SARS PLpro yeast inconclusive, Pf growth 96h 6.6µM, Pf growth 48h 9.3µM
Cc1cc(N2C(=O)CC(N3CCN(C(c4ccccc4)c4ccccc4)CC3)C2=O)no1 (configuration not stated)	Sm TGR inh 45µM
Cc1cccc(N2CCN(C(=S)Nc3ccc4nc(N5CCN(C)CC5)cc(C)c4c3)CC2C)c1 (configuration not stated)	Pf growth 96h 9.3µM, Pf growth 48h inconclusive
COC(=O)c1scc(S(=O)(=O)C(C)C)c1N/N=C(\C#N)C(=O)c1ccc(Cl)cc1	Pf growth 48h inconclusive
Cn1c(=O)c2c(-c3ccc(C(C)(C)C)cc3)n(CC3CCCO3)cc2n(C)c1=O (configuration not stated)	Pf growth 96h inconclusive, Pf growth 48h inconclusive, Sm TGR inh inconclusive, AmpC inh detg inconclusive
COc1ccc([C@]23Cc4cc(OC)c(OC)cc4C(O2)C2=C(CCCC2=O)O3)cc1	SARS PLpro yeast inconclusive, Pf growth 96h inconclusive, Pf growth 48h inconclusive, Sm TGR inh 3.55µM
S=C1NC2(CCCCCC2)N=C1c1ccccc1	Pf growth 48h 13µM
CCOc1ccc(/C=C/C(O)=C2/C(=O)N(C)C3(C)CC2c2ccccc2O3)cc1OC (configuration not stated)	Pf growth 48h 6.6µM
CCOc1ccccc1-n1nnc(-c2nsc(NC(=O)c3ccc(C)cc3)n2)c1C	none (no result: SARS PLpro yeast, Pf growth 96h, Pf growth 48h, AmpC no deterg)
O=C(c1ccccc1)N1N=C(C(F)(F)F)CC1(O)c1ccccc1 (configuration not stated)	none
Cc1ccc(NC(=O)c2cc(-c3cccs3)nc3ccccc23)nc1	Pf growth 96h inconclusive, Pf growth 48h inconclusive, Sm TGR inh inconclusive
CCc1cc(Cn2nc(-c3ccccc3)cc2C(=O)NCC2CC2)on1	Pf growth 96h inconclusive, Pf growth 48h inconclusive, AmpC inh detg inconclusive
CCOc1ccccc1OCC(=O)NCc1ccco1	Pf growth 96h inconclusive, Sm TGR inh 20µM
